AmpC no deterg: inhibitors of E. coli AmpC beta-lactamase without detergent; Potency, µM (series often up to 57.1 µM), without a hit: at the highest dose activity change, negative = inhibition, actives largely listed as inhibitors; AmpC nitrocefin hydrolysis, absorbance 480 nm, 0.0001% Triton; AID 485341; actives 0.52% (n = 330,000); P00811;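 also: potency is read from the fitted curve at half-maximal effect; plate controls were no compound for no effect and no enzyme for full effect; nearly all actives have a fitted effect of over 20% in size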
Target sequence (P00811 whole entry, looked up): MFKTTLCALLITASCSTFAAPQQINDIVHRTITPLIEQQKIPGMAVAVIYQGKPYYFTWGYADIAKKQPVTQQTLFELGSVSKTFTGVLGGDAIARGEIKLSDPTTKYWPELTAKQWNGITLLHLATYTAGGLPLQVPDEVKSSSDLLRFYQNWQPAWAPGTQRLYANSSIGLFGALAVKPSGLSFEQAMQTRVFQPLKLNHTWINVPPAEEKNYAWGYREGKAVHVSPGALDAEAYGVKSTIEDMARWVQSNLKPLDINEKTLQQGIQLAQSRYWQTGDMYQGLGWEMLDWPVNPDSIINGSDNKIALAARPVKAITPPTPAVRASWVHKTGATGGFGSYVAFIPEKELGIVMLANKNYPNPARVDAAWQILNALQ
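20 mM phosphate pH 7.0 + 0.01% (detergent screen) or 0.0001% Triton X-100; 5.3 nM AmpC reagent; cpd preinc 15 min RT; nitrocefin (800 uM stock) to start; A480 q20 s × 4 min; Activity was normalised to no-enzyme and no-compound control wells.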
Shiga toxin inh: blocks Shiga toxin action in Vero cells; Vero cells, Shiga toxin protein synthesis inhibition reporter; inhibition, % at 38.7 µM; actives 9.2% (n = 290,000); AID 2315; in the data active = inhibition mostly above about 28%, no sharp cut-off; inactive = mostly below about 43%; also: 0% is about no effect
AmpC inh detg: inhibitors of E. coli AmpC beta-lactamase with detergent; P00811; actives 0.041% (n = 370,000); AmpC hydrolysis of nitrocefin, absorbance 480 nm, 0.01% Triton; AID 485294; Potency, µM (highest dose often 114 µM), for the others: at the highest dose activity change, negative = inhibition, usual class: inhibitors;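 also: potency is read from the fitted curve at half-maximal effect; 0% = no-compound wells and -100% = no-enzyme wells; nearly all actives have a fitted effect of over 25% in size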
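AmpC (5.3 nM in the dispensed reagent) in 20 mM phosphate pH 7.0 with 0.01% (detergent screen) or 0.0001% Triton X-100 was preincubated with compounds for 15 min at room temperature. Nitrocefin was then added from an 800 uM solution, and hydrolysis was followed at 480 nm.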
Cycloheximide cs: counter-screen for Shiga toxin inhibitors: cycloheximide protein synthesis inhibition | actives 12% (n = 300,000) | max response, % | cell reporter, cycloheximide protein synthesis inhibition counterscreen; in the data active = max response mostly above about 13%, no sharp cut-off; inactive = mostly below about 14%; also: read at 38.3 µM for the half of the compounds with a filed dose; 0% is about no effect
NS1 function inh: influenza NS1 inhibition. Potency, µM (titrated, usually from 46.1 µM), without a hit: top-dose activity, positive = more growth. AID 2326. actives 0.4% (n = 270,000); calls by dose curve; also: potency is read from the fitted curve at half-maximal effect; actives are rising curves; nearly all actives have a fitted effect of over 50% in size
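A cell-based growth assay was used: compounds that relieve NS1-induced slow growth of budding yeast raise OD600. Assay medium was yeast nitrogen base with ammonium sulphate and -URA supplement, pH 6.0, with 2% galactose.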
Starred values were filed as active, the others as inactive; ? = inconclusive; · = no result shown; + = active, no number; [ ] = another dose, or the depositor's remark. The full list was thinned out, with hits kept by preference. Unless noted, calls follow the shape of the dose curve; as a rule, active = well fitted curve in the direction sought with a large enough effect; inconclusive = small, poorly fitted or top-dose-only effect, or another doubt; inactive = no such curve, though single readings can be large; an effect the other way counts as inactive or inconclusive.

SMILES | AmpC no deterg | Shiga toxin inh | AmpC inh detg | Cycloheximide cs | NS1 function inh
COc1cccc(NC(=O)C2CCC(CNS(=O)(=O)c3ccc4c(c3)CCCC(=O)N4)CC2)c1 (stereo not drawn) | · | · | 2.7% | · | ·
COC(=O)c1c(-c2ccc(OC)cc2)oc2ccccc12 | -6.3% | -6.6 | -9.7% | -1.9 | -31.9%
Cc1ccc(CNC(=O)CN2C(=O)COc3ccc(S(=O)(=O)N4CCC(C)CC4)cc32)cc1 | · | · | 5.8% | · | ·
Cc1ccc(NC(=O)C2CCCN(C(=O)c3ccc(Cl)cc3)C2)cc1C (stereo not drawn) | 153.0% | 72.4* | -3.8% | 40.1* | ·
COc1ccc(-c2oc3ccccc3c2C(=O)OCc2ccc(O)cc2)cc1 | 61.2% | 27.7* | -11.9% | 24.3* | 0.0%
Cc1ccc(-n2c(C)cc(/C=C3/C(=O)NC(=O)N(Cc4ccco4)C3=O)c2C)cc1 | -55.9% | -6.0 | ? | -1.3 | 27.1%
Clc1ccc(OCc2noc(-c3ccsc3)n2)c(Cl)c1 | ? | 130.2* | -2.1% | 49.8* | -2.9%
CC(C)(C)C(=O)N1CCN(c2ccc(NC(=O)c3ccc([N+](=O)[O-])o3)cc2)CC1 | -4.5% | 39.3* | -3.4% | 51.9* | 5.0%
Cc1ccc2c(c1)c(=O)c1ccccc1n2CCCC(=O)Nc1c(F)cccc1F | · | · | 1.0% | · | ·
Cc1nn(C)c(C(=O)NC(=S)Nc2ccccc2O)c1Cl | -26.6% | 19.0 | -14.8% | 10.5* | -48.9%
CCCCC(=O)Nc1ccc(C(=O)N2CCCC(C(=O)OCC)C2)cc1 (stereo not drawn) | 7.9% | 12.9 | -2.8% | 19.8* | ?
CCC(=O)N1CCN(c2ccc(NC(=O)c3ccc([N+](=O)[O-])o3)cc2)CC1 | -10.8% | 32.7* | 2.1% | 21.4* | -0.7%
CCCCCCCNC(=O)C1(CC2CC(c3cccc(Br)c3)=NO2)CCN(C(=O)OC(C)(C)C)CC1 (stereo not drawn) | 4.1% | 15.4 | -15.6% | 15.2* | ?
COC(=O)/C(=C1/Oc2ccc(C)cc2S1)C(F)(F)F | -18.2% | 56.5* | -6.8% | 24.5* | 1.2%
Nc1ccccc1SCc1ccccc1 | -18.9% | 89.1* | -5.6% | 72.2* | ·
Cc1nn(-c2ccccc2Cl)c(Cl)c1/C=N/Nc1cccc(C(=O)O)c1 | -29.2% | 70.3* | -3.1% | 63.7* | 9.1%
Cc1ccc(N=C2NC(=O)/C(=C/c3cccs3)S2)cc1C | -31.8% | 11.1 | ? | 7.3 | 0.9%
c1ccc(CSc2nc3ncccc3[nH]2)cc1 | · | · | -1.4% | · | ·
O=c1c2ccccc2c(C=NC2CCN(Cc3ccccc3)CC2)c(O)n1Cc1ccc2c(c1)OCO2 | 9.4% | -9.7 | 3.6% | 2.5 | ·
COc1cc(-c2nc(Cc3ccccc3Cl)no2)cc(OC)c1OC | 85.7% | -3.0 | -4.1% | -4.5 | -55.8%
Cc1ccc2nc(N3C(=O)CNC3=S)sc2c1 | -26.5% | 56.2* | 8.0% | 47.1* | -58.8%
Cc1nc(Nc2ccccc2)c2oc3ccc(Cl)cc3c2n1 | -25.6% | 43.1* | -6.0% | 18.3* | -1.0%
Cc1cccc(OCc2nc(-c3ccccn3)n[nH]2)c1 | · | 27.6 | -3.5% | 15.5 | -29.9%
O=C(NC(=S)Nc1ccc(N2CCOCC2)cc1)c1cccc(Cl)c1Cl | -15.0% | -5.3 | -8.5% | 1.2 | -4.0%
Cc1ccc(C)c(C2=NNC(=NCc3ccccc3)SC2)c1 | -39.3% | 32.0* | -4.8% | 25.3 | ·
SMILES | AmpC no deterg | Shiga toxin inh | AmpC inh detg | Cycloheximide cs | NS1 function inh
Clc1ccc(C2=NNC(=NCC3CCCO3)SC2)cc1 (stereo not drawn) | -15.7% | 160.0* | 0.5% | 60.5* | 17.3%
O=C1NC(=Nc2ccccc2)S/C1=C/c1cccnc1 | -10.7% | 22.8 | ? | 14.7 | ·
O=C(Nc1ccc(OC(F)(F)F)cc1)c1[nH]ncc1[N+](=O)[O-] | -21.8% | 78.3* | -4.4% | 42.5* | ·
O=C1NC(=Nc2ccccc2)S/C1=C/c1cccs1 | -33.9% | 69.4* | -10.5% | 40.7* | ·
CN(CCCNC(=O)c1cccc(N2CCCC2=O)c1)c1ccccc1 | -14.2% | 14.5 | 1.8% | 15.6* | -19.3%
CC(=O)c1ccc(NC(=O)c2cc(C3CC3)nc3c2c(C)nn3-c2ccc(C)cc2)cc1 | · | · | 25.5% | · | ·
O=C1NC(=Nc2ccccc2)S/C1=C\c1ccccc1 | -32.9% | · | -11.5% | 19.2* | -7.2%
Cc1cccc(CSc2cn(CC(=O)N3CCOCC3)c3ccccc23)c1 | 224.3% | 63.7* | 15.2% | 42.5* | -5.4%
Cc1cc(C2=NNC(=NCCc3ccccc3)SC2)c(C)n1CC1CCCO1 (stereo not drawn) | 58.1% | 194.1* | -3.2% | 46.5* | ·
CCN=C1NN=C(c2c[nH]c3ccccc23)CS1 | -32.5% | 38.4* | -5.6% | 32.2* | -2.5%
COc1ccc(N2CC(NC(=O)/C=C\c3ccccc3)CC2=O)cc1 (stereo not drawn) | · | · | -1.7% | · | ·
Cc1ccc(S(=O)(=O)Cc2cc(F)c([N+](=O)[O-])cc2[N+](=O)[O-])cc1 | -41.3% | 46.0* | 0.1% | 21.6* | -102.7%
CCCc1cc(C(=O)NNC(=S)NCC2CCCO2)cs1 (stereo not drawn) | -2.4% | 6.3 | -11.7% | 13.6* | -3.0%
Cc1ccc(NC(=O)C2CCCN(C(=O)c3ccc(Cl)cc3)C2)cc1 (stereo not drawn) | 24.8% | 69.7* | -6.8% | 47.7 | ·
CCc1ccc(CNC(=O)Cn2nc(C)c3nn(-c4ccc(Cl)cc4)c(C)c3c2=O)cc1 | · | · | 17.4% | · | ·
Cc1nc(Nc2ccc3c(c2)OCO3)c2oc3ccccc3c2n1 | 28.4% | 45.6* | -2.8% | 38.5* | 9.5%
C/C(=C\c1ccccc1)C(=O)Nc1nc2ccc([N+](=O)[O-])cc2s1 | -16.1% | -4.6 | -17.6% | 19.4* | -3.7%
Cc1c(C(=O)Nc2cccc(C(F)(F)F)c2)oc2ccc(S(=O)(=O)N3CCC4(CC3)OCCO4)cc12 | · | · | -0.9% | · | ·
C/C(=N\NC(=O)c1cc2c(s1)CCC(C)C2)c1ccncc1 (stereo not drawn) | -20.2% | 16.9 | -5.6% | 7.2 | -3.3%
CCc1nonc1NC(=O)c1oc2c(C)c(C)ccc2c1C | -38.2% | 2.8 | -5.7% | 2.3 | -8.1%
O=C(COC(=O)c1cnccn1)c1ccc2ccccc2c1 | -0.2% | 11.8 | ? | 5.9 | -84.9%
Cc1cc(SCC(=O)c2cccc([N+](=O)[O-])c2)nc(=O)[nH]1 | -56.1% | 80.1* | ? | 34.6* | 20.6%
CCN1CCc2nc3sc(C(=O)Nc4cccc(Cl)c4C)c(N)c3cc2C1 | · | · | 14.9% | · | ·
Cc1ccc(NC(=O)Cn2ccn(-c3ccc(F)c(F)c3)c(=O)c2=O)cc1C | · | · | 8.2% | · | ·
CCc1cc(C(=O)NC(C)C2CCCO2)cs1 (stereo not drawn) | -17.3% | 61.7* | 10.0% | 39.7* | 4.0%
O=C(CSc1nc2[nH]ncc2c(=O)[nH]1)Nc1ccc(OC(F)(F)F)cc1 | -18.6% | · | ? | · | ·
Cc1nn(-c2cccc(C(F)(F)F)c2)c(Cl)c1/C=N/Nc1cccc(C(=O)O)c1 | -21.1% | + | -3.0% | 105.8* | 23.0%

Compound activity as filed in PubChem.
